Inconclusive results are not listed. Unmarked numbers belong to inactive results. The source made the active and inactive calls. Calls follow the shape of the dose curve; as a rule, active = well fitted inhibition curve with a large enough effect; inconclusive = small, poorly fitted or top-dose-only effect; inactive = no such curve, though single readings can be large or run the other way.
Assay: Confirmation assay for measurement of the activity of small molecule inhibitors on Zika virus induced Caspase-3 activity in human iPSC derived neural progenitor cells (hNPCs)
Conditions: hNPC ZIKV-induced caspase-3/7, Caspase-Glo luminescence, 6 h; series mostly up to 46.1 µM; activity, negative = inhibition: at the top concentration
Description: National Center for Advancing Translational Sciences [NCATS] Johns Hopkins University School of Medicine Florida State University Assay Overview: Increase in the Caspase-3 activity indicates an activation of apoptosis cell death pathway caused by Zika virus infection in certain types of neuronal cells including human neural progenitor cells (hNPCs), astrocytes, and astrocytoma cell line (SNB-19). This cell-based caspase-3 activity assay measures the increased caspase-3 activity in the human iPSC derived neural progenitor cells (hNPCs) after a 6-hour Zika virus infection with a luminescence readout. A decrease in the luminescence signal in this assay by small molecule treatment indicates an inhibitory effect of that small molecule on the Zika virus induced caspase-3 activity that may correlate with its effect on reduction of Zika virus caused cell death.
Assay Protocol Summary: The medium for hNPCs consists of DMEM/F12, N2 supplement (ThermoFisher, Cat.# 17502048), NEAA (ThermoFisher, Cat. # 11140050), 2 ug/ml heparin, 2 uM cyclopamine, and B27 (ThermoFisher, Cat. # 17504044). A Caspase-Glo 3/7 assay kit (catalog number G8092; Promega, Madison, WI) was used to detect caspase-3 activity induced by Zika virus infection in human cells. The reagent mixture was reconstituted as described in the protocol from the manufacturer. Polystyrene tissue culture treated and PDL coated white plates were obtained from Greiner Bio-One (Monroe, NC). Cells were seeded in 384- or 1536-well assay plates and cultured at 37 C with 5% CO2 for 16 to 20 hours. The typical cell seeding density in the 1536-well plate assay is 350 cells/well in 3 ul medium for hNPCs in tissue culture treated plates. Compounds were added to cells and incubated for one hour before addition of ZIKV solution to cells (2 FFU/cell). After incubation at 37 C with 5% CO2 for 6 hours, the reagent mixture of Caspase-Glo 3/7 assay kit was added to each well, followed by incubation at room temperature for 30 minutes. The luminescence intensity of the assay plates was measured using a ViewLux plate reader (PerkinElmer). Data were normalized by using the cell-containing wells without ZIKV as a negative control (0% induction of caspase 3/7 activity) and wells containing ZIKV infected cells (Caspase-3 activity induced) as a positive control (100% induction of caspase 3 activity). The percentage inhibitions of the increased Caspase-3 activity by small molecule inhibitors were then calculated.

| Compound | activity, negative = inhibition [%] | Potency |
| --- | --- | --- |
| CC(C)[N+](C)(CCC(C(N)=O)(c1ccccc1)c1ccccc1)C(C)C | 5.49 |  |
| CC(C)N[C@@H]1CCn2c(=O)[nH]c3cccc(c32)[C@@H]1O | -9.33 |  |
| O=C1C=CC[C@@H]2[C@H]3CCCN4CCC[C@@H](CN12)[C@@H]34 | 25.5 |  |
| COC1(CS(=O)c2ccccc2)CCN(CCc2c[nH]c3ccc(F)cc23)CC1 (centres undefined) | 6.59 |  |
| COc1cccc2c1C(=O)c1c(O)c3c(c(O)c1C2=O)C[C@@](O)(C(=O)CO)CC3OC1CC(N2CCOC(OC)C2)C(O)C(C)O1 (some centres undefined) | 37.9 |  |
| Oc1ccc([C@H]2CNCc3c2ccc(O)c3O)cc1O | -7.08 |  |
| O=C(Nc1ccc(Br)cc1)c1cc(Br)cc(Br)c1O |  | 13.8 µM (active) |
| CC(O)CN1CCN(CC(=O)[O-])CCN(CC(=O)[O-])CCN(CC(=O)[O-])CC1.[Gd+3] (centres undefined) | 6.07 |  |
| O=C1CCC[C@@H]2[C@H]3CCCN4CCC[C@@H](CN12)[C@@H]34 | 34.5 |  |
| COP(=S)(OC)SCN1C(=O)c2ccccc2C1=O | -12.9 |  |
| CC(C)[C@H]1C(=O)N[C@H](CO)Cc2c[nH]c3cccc(c23)N1C | -5.61 |  |
| CC[n+]1c(-c2ccccc2)c2cc(N)ccc2c2ccc(N)cc21 | 3.42 |  |
| O=S(=O)(CC1CS1)c1ccc(Oc2ccccc2)cc1 (centres undefined) | 38.7 |  |
| O=c1c2ccccc2[se]n1-c1ccccc1 |  | 7.74 µM (active) |
